In all, about 1,400 compounds went through this assay and about 350 (25%) were called active. Roughly 2% stayed inconclusive and do not appear here. How the calls were made is not given here. The list is a sample of the results. Results with a measured potency or affinity are listed apart.
Assay: inhibitors of Clostridioides difficile proliferation – 4-point retest, confirmation (AID 1224921);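 further: plate controls were DMSO wells for no effect and levofloxacin 16 µg/mL wells for full effect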
Settings: Clostridioides difficile clinical isolate growth, OD600, 24 h, hits give low values; at 30 µM unless noted

Max activity, inactive:
CCCC(=O)Nc1ccc2c(c1)C(=O)N(C)C[C@H](OC)[C@H](C)CN(Cc1ccc(F)cc1)[C@H](C)CO2 22.5%
CC(C)CC#Cc1ccc2c(c1)O[C@H](CN(C)Cc1ccc3c(c1)OCO3)[C@H](C)CN([C@H](C)CO)S2(=O)=O 43.6%
COc1ccccc1CNC(=O)C[C@@H]1C[C@@H]2c3cc(NC(=O)NC4CCCC4)ccc3O[C@@H]2[C@@H](CO)O1 -8.98% [at 1.8 µM]
C[C@H](CO)N1C[C@H](C)[C@H](CN(C)C(=O)NC2CCCCC2)Oc2cc(C#Cc3ccc(F)cc3)ccc2S1(=O)=O 14.3%
COc1cccc(-c2ccc3c(c2)O[C@H](CN(C)Cc2cccnc2)[C@@H](C)CN([C@@H](C)CO)S3(=O)=O)c1 21.5%
CO[C@@H]1CN(C)C(=O)c2ccc(NC(=O)NC(C)C)cc2OC[C@@H](C)N(C(=O)NC(C)C)C[C@@H]1C 16.7%
C[C@H]1CN([C@@H](C)CO)S(=O)(=O)c2ccc(C#CC3CCCC3)cc2O[C@H]1CN(C)C(=O)Cc1ccccc1 16.1%
CCCNC(=O)C[C@@H]1CC[C@H]2[C@H](COc3ccc(NC(=O)c4cccc(Cl)c4)cc3C(=O)N2C)O1 -10.6% [at 8 µM]
C=CCOC(=O)[C@H]1[C@@H]2C(=O)O[C@@H](c3ccccc3)[C@@H](c3ccccc3)N2[C@@H](c2ccc(OCCOC(=O)[C@H]3C[C@H]4C(=O)N5CCC[C@H]5C(=O)N4[C@H]3c3cccc(OCCO)c3)cc2)[C@]12C(=O)Nc1ccccc12 -23.8% [at 8 µM]
C[C@@H]1CN([C@@H](C)CO)S(=O)(=O)c2ccc(-c3cncnc3)cc2O[C@H]1CN(C)C(=O)CC1CC1 -11% [at 8 µM]
CN(C)CC(=O)N1[C@H](C#N)[C@@H](c2ccc(/C=C/c3ccccc3)cc2)[C@H]1CO 19.5%
CO[C@H]1CN(C)C(=O)c2ccc(NC(=O)c3ccccc3F)cc2OC[C@@H](C)N(CC2CC2)C[C@H]1C 9.45%
CCCNC(=O)Nc1ccc2c(c1)OC[C@@H](C)N(Cc1ccccc1)C[C@@H](C)[C@H](OC)CN(C)C2=O 40.4%
C[C@H](CO)N1C[C@H](C)[C@@H](CN(C)C(=O)c2ccccc2)OCCCC[C@H](C)Oc2ccc(NC(=O)Nc3cccc4ccccc34)cc2C1=O 39.2%
CNC[C@@H]1OCCCC[C@@H](C)Oc2ccc(NC(=O)Nc3cccc4ccccc34)cc2C(=O)N([C@H](C)CO)C[C@H]1C 27.3%
CNC[C@@H]1OCCCC[C@H](C)Oc2ccc(NC(=O)Nc3ccc(C(F)(F)F)cc3)cc2C(=O)N([C@@H](C)CO)C[C@@H]1C 52.5% [at 8 µM]
C[C@@H]1CCCCO[C@@H](CN(C)S(=O)(=O)c2ccccc2)[C@@H](C)CN([C@H](C)CO)C(=O)c2cc(NC(=O)Nc3ccc(C(F)(F)F)cc3)ccc2O1 12.1% [at 8 µM]
CNC[C@H]1OCCCC[C@@H](C)Oc2ccc(NC(=O)Nc3ccc(C(F)(F)F)cc3)cc2C(=O)N([C@@H](C)CO)C[C@H]1C 33.8% [at 8 µM]
